From PubChem BioAssay (NCATS)
Results filed as inconclusive are left out. Unmarked numbers belong to inactive results. Active and inactive are the calls of the source. Calls follow the shape of the dose curve; as a rule, active = well fitted inhibition curve with a large enough effect; inconclusive = small, poorly fitted or top-dose-only effect; inactive = flat fitted curve, though single readings scatter.

Test: Drug repurposing screens with cells derived from glioblastoma tumor samples (AID 1345199); also: nearly all actives have a fitted effect of over 40% in size
Conditions: GBM patient neurospheres viability, ATP luminescence, 48 h
Procedure, shortened: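 Four patient lines of CD133+ GBM neurospheres were screened at several concentrations; hits were retested in those lines plus three slower-growing GBM lines, using 48-hour treatment and ATP-based viability.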

[1] = at 45.9 µM (top of the series), tumour line B
[2] = at 45.9 µM (top of the series), tumour line D
[3] = at 46 µM (top of the series), tumour line A
[4] = at 46.1 µM (top of the series), tumour line C
[5] = at 20 µM (top of the series), tumour line C
[6] = at 21.2 µM (top of the series), tumour line B
[7] = at 21.2 µM (top of the series), tumour line D
[8] = at 21.3 µM (top of the series), tumour line A
% is scaled to controls: 0 for no effect and ±100 for the full control effect; potency is read from the fitted curve at half-maximal effect.

Molecule `CCCCCCCC(=O)O` has an activity, negative = cell killing [1] of -7.1%, an activity, negative = cell killing [2] of -17.5% and an activity, negative = cell killing [3] of -22.2%. The activity, negative = cell killing [4] was -13.3%.

Work on `CC[C@H]1OC(=O)[C@H](C)[C@@H](O[C@H]2C[C@@](C)(OC)[C@@H](O)[C@H](C)O2)[C@H](C)[C@@H](O[C@@H]2O[C@H](C)C[C@H](N(C)C)[C@H]2O)[C@](C)(O)C[C@@H](C)/C(=N\OCOCCOC)[C@H](C)[C@@H](O)[C@]1(C)O` yielded an activity, negative = cell killing [5] of -5.57%, an activity, negative = cell killing [6] of -9.58% and an activity, negative = cell killing [7] of -24%. The activity, negative = cell killing [8] was -24.2%.

With `CN(C)CC/C=C1/c2ccccc2CSc2ccccc21` the activity, negative = cell killing [5] was -1.3%, the activity, negative = cell killing [6] was -26.2% and the Potency (tumour line A) was 12.6 µM (active). The Potency (tumour line D) was 12.6 µM (active).

Work on `CCCCC(=O)N(Cc1ccc(-c2ccccc2-c2nn[nH]n2)cc1)[C@@H](C(=O)O)C(C)C` yielded an activity, negative = cell killing [1] of 2.85%, an activity, negative = cell killing [2] of -14.3% and an activity, negative = cell killing [3] of -22.5%. For the same molecule, the activity, negative = cell killing [4] was 9.38%.

For `CC(=O)N[C@@H](CC(=O)N[C@@H](CCC(=O)O)C(=O)O)C(=O)O`, the activity, negative = cell killing [1] was -3.93%, the activity, negative = cell killing [2] was 0.816% and the activity, negative = cell killing [4] was 6.84%. The Potency (tumour line A) was 22.4 µM (active).

In the case of `CC(=O)N(CC(C)C(=O)O)c1c(I)cc(I)c(N)c1I` (configuration not stated), the activity, negative = cell killing [5] is reported as -1.12%, the activity, negative = cell killing [6] is reported as -5.01% and the activity, negative = cell killing [7] is reported as -13.7%. The activity, negative = cell killing [8] was -23.8%.

Work on `CC(Oc1ccccc1)C(=O)N[C@@H]1C(=O)N2[C@@H]1SC(C)(C)[C@@H]2C(=O)O` (some centres not stated) yielded an activity, negative = cell killing [5] of 1.64%, an activity, negative = cell killing [6] of -4.78% and an activity, negative = cell killing [7] of -2.95%. It also gave an activity, negative = cell killing [8] of 2.19%.

For `OCCO[C@@H]1[C@@H](O)[C@H](O)[C@@H](CO)O[C@@H]1O`, the activity, negative = cell killing [1] was -12.3%, the activity, negative = cell killing [2] was -11.5% and the activity, negative = cell killing [3] was -14.9%. The activity, negative = cell killing [4] was -19.4%.

In the case of `O=S(=O)(O)O`, the activity, negative = cell killing [1] is reported as 3.03%, the activity, negative = cell killing [2] is reported as -20.1% and the activity, negative = cell killing [3] is reported as -0.209%. The activity, negative = cell killing [4] was -1.26%.

With `CCCC(=O)O[C@]1(C(=O)COC(C)=O)CC[C@H]2[C@@H]3C[C@H](F)C4=CC(=O)C=C[C@]4(C)[C@@]3(F)[C@@H](O)C[C@@]21C` the activity, negative = cell killing [1] was -13.7%, the activity, negative = cell killing [2] was -22.5% and the activity, negative = cell killing [3] was -29.1%. It also gave an activity, negative = cell killing [4] of -14.3%.

In the case of `CC1(C)S[C@@H]2[C@H](NC(=O)Cc3ccccc3)C(=O)N2[C@H]1C(=O)O`, the activity, negative = cell killing [1] is reported as -9.27%, the activity, negative = cell killing [2] is reported as -18.5% and the activity, negative = cell killing [3] is reported as -18.5%. For the same molecule, the activity, negative = cell killing [4] was -5.88%.

With `CC[N+](C)(C)Cc1ccccc1Br` the activity, negative = cell killing [5] was -2.45%, the activity, negative = cell killing [6] was 0.866% and the activity, negative = cell killing [7] was -1.19%. It also gave an activity, negative = cell killing [8] of -11%.

In the case of `CC1=CCC(C(C)(C)O)CC1` (configuration not stated), the activity, negative = cell killing [1] is reported as -2.21%, the activity, negative = cell killing [2] is reported as -4.36% and the activity, negative = cell killing [3] is reported as -13.1%. The activity, negative = cell killing [4] was -3.81%.

In the case of `Cc1ccccc1OCC(O)CNCCOc1ccc(C(N)=O)cc1` (configuration not stated), the activity, negative = cell killing [1] is reported as 6.35%, the activity, negative = cell killing [2] is reported as -24% and the activity, negative = cell killing [4] is reported as -1.19%. The Potency (tumour line A) was 17.8 µM (active).

Work on `O=C(O)CCC(=O)C(=O)O` yielded an activity, negative = cell killing [1] of -7.95%, an activity, negative = cell killing [2] of 2.23% and an activity, negative = cell killing [3] of -23.8%. For the same molecule, the activity, negative = cell killing [4] was 3.09%.

`Cc1cn([C@H]2C[C@H](O)[C@@H](CO)O2)c(=O)[nH]c1=O` gave an activity, negative = cell killing [1] of -14.8%, an activity, negative = cell killing [2] of 6.82% and an activity, negative = cell killing [3] of -23.5%. The activity, negative = cell killing [4] was -19.1%.

`CCOC(C)=O` showed an activity, negative = cell killing [1] of -6.99%, an activity, negative = cell killing [2] of -8.33% and an activity, negative = cell killing [3] of -18.3%. For the same molecule, the activity, negative = cell killing [4] was 2.8%.

For `CNC(C)[C@@H]1CC[C@@H](N)[C@@H](O[C@H]2[C@H](O)[C@@H](O[C@H]3OC[C@](C)(O)[C@H](NC)[C@H]3O)[C@H](N)C[C@@H]2N)O1` (some centres not stated), the activity, negative = cell killing [5] was -7.4%, the activity, negative = cell killing [6] was -11.6% and the activity, negative = cell killing [7] was 12.7%. It also gave an activity, negative = cell killing [8] of -18.8%.

In the case of `C=C(NC(=O)C(=C)NC(=O)c1csc(C2=N[C@@H]3c4csc(n4)[C@H]4NC(=O)c5csc(n5)[C@H]([C@](C)(O)[C@@H](C)O)NC(=O)[C@H]5CSC(=N5)C(=CC)NC(=O)C([C@@H](C)O)NC(=O)c5csc(n5)[C@]3(CC2)NC(=O)[C@H](C)NC(=O)C(=C)NC(=O)[C@H](C)NC(=O)C([C@@H](C)CC)NC2C=Cc3c([C@H](C)O)cc(nc3C2O)C(=O)O[C@@H]4C)n1)C(N)=O` (some centres not stated), the activity, negative = cell killing [5] is reported as -17.2%, the Potency (tumour line A) is reported as 11.2 µM (active) and the Potency (tumour line B) is reported as 14.1 µM (active). The Potency (tumour line D) was 14.1 µM (active).

`CC1=C(/C=C/C(C)=C/C=C/C(C)=C/C=C/C=C(C)/C=C/C=C(C)/C=C/C2=C(C)CCCC2(C)C)C(C)(C)CCC1` gave an activity, negative = cell killing [1] of -10.1%, an activity, negative = cell killing [2] of -14.5% and an activity, negative = cell killing [3] of -34.5%. It also gave an activity, negative = cell killing [4] of 5.35%.

`CC(C)(C)C(=O)OCOC(=O)[C@@H]1N2C(=O)[C@@H](N=CN3CCCCCC3)[C@H]2SC1(C)C` showed an activity, negative = cell killing [5] of -7.48%, an activity, negative = cell killing [6] of -4.41% and an activity, negative = cell killing [7] of 17.4%. For the same molecule, the activity, negative = cell killing [8] was -13.2%.

`CCCC(=O)Nc1ncnc2c1ncn2[C@@H]1O[C@@H]2COP(=O)(O)O[C@H]2[C@H]1OC(=O)CCC` showed an activity, negative = cell killing [1] of -14.5%, an activity, negative = cell killing [2] of -5% and an activity, negative = cell killing [3] of -18.2%. For the same molecule, the activity, negative = cell killing [4] was -13.8%.

Work on `CN1C(=O)CN2CCc3ccccc3C2c2cc(Cl)ccc21` (configuration not stated) yielded an activity, negative = cell killing [1] of -19.8%, an activity, negative = cell killing [2] of -13.4% and an activity, negative = cell killing [3] of -22.5%. The activity, negative = cell killing [4] was -33.9%.

In the case of `C[C@]12CCC(=O)C=C1CC[C@@H]1[C@@H]2[C@@H](O)C[C@@]2(C)[C@H]1CC[C@]2(O)C(=O)COP(=O)(O)O`, the activity, negative = cell killing [1] is reported as -5.72%, the activity, negative = cell killing [2] is reported as -20.1% and the activity, negative = cell killing [3] is reported as -14%. The activity, negative = cell killing [4] was -20.1%.

`Nc1ccn([C@H]2CS[C@@H](CO)O2)c(=O)n1` showed an activity, negative = cell killing [1] of -4.08%, an activity, negative = cell killing [2] of 8.01% and an activity, negative = cell killing [3] of -14.1%. The activity, negative = cell killing [4] was 0.221%.

Molecule `CC(=O)OCC(=O)[C@@]1(O)CC[C@H]2[C@@H]3C[C@H](C)C4=CC(=O)C=C[C@]4(C)[C@H]3[C@@H](O)C[C@@]21C` has an activity, negative = cell killing [1] of -16.5%, an activity, negative = cell killing [2] of -18.9% and an activity, negative = cell killing [3] of -15.4%. It also gave an activity, negative = cell killing [4] of 1.15%.

In the case of `C[C@]12O[C@H](C[C@]1(O)CO)n1c3ccccc3c3c4c(c5c6ccccc6n2c5c31)CNC4=O`, the activity, negative = cell killing [4] is reported as -97.6%, the Potency (tumour line A) is reported as 7.08 µM (active) and the Potency (tumour line B) is reported as 4.47 µM (active). The Potency (tumour line D) was 3.16 µM (active).

For `C[C@@H]1[C@H](O)[C@@H](C)/C=C/C=C\C=C\C=C\C=C\C=C\C=C\[C@H](O[C@@H]2O[C@H](C)[C@@H](O)[C@H](N)[C@@H]2O)C[C@@H]2O[C@](O)(C[C@@H](O)C[C@@H](O)[C@H](O)CC[C@@H](O)C[C@@H](O)CC(=O)O[C@H]1C)C[C@H](O)[C@H]2C(=O)O` (stereo in doubt), the activity, negative = cell killing [1] was -6.2%, the activity, negative = cell killing [2] was -9.92% and the activity, negative = cell killing [3] was -13.6%. The activity, negative = cell killing [4] was -5.87%.
